Experimental data from PubChem BioAssay (Tox21).
Where “and” joins values, the source holds several entries; their conditions need not be identical. Identical values can stand only once. Unmarked numbers belong to inactive results. Inconclusive results are not listed. A call without a number means that no potency is given here. Calls of active or inactive are those of the source. Unless noted, the call rests on the fitted dose curve; in most records, active means well fitted curve in the direction sought with a large enough effect in the repeat runs; inconclusive means weak or mixed curves; inactive means no such curve, though single readings can be large; an effect the other way counts as inactive or inconclusive.

Assays:
[1] = biological target: Luciferin 4-monooxygenase (Photinus pyralis) (UniProt P08659); assay: qHTS assay to identify small molecule inhibitors of firefly luciferase (AID 1224835); further: nearly all actives have a fitted effect of over 25% in size; further: potency means the concentration at half of the fitted maximal effect
Summary of the method: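 Biochemical qHTS: compounds run as interplate titrations against purified firefly enzyme, with D-luciferin and ATP each at its KM concentration. Light output recorded by CCD imaging.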

[2] = qHTS assay to identify small molecule agonists of the constitutive androstane receptor (CAR) signaling pathway - cell viability counter screen (AID 1224836); further: nearly all actives have a fitted effect of over 45% in size; further: potency means the concentration at half of the fitted maximal effect
Summary of the method: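 23 h treatment, 37 C, 5% CO2. Cell line: HepG2 stably expressing hCAR with a CYP2B6-2.2kb construct. Co-treatment: PK11195, 0.75 uM final. Read-out: CellTiter-Fluor fluorescence intensity.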

[3] = qHTS assay to identify small molecule antagonists of the constitutive androstane receptor (CAR) signaling pathway - cell viability counter screen (AID 1224837); further: nearly all actives have a fitted effect of over 45% in size; further: potency means the concentration at half of the fitted maximal effect
Summary of the method: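 CITCO at 50 nM final was added alongside compounds (15 concentrations) to double-stable hCAR/CYP2B6-2.2kb HepG2 cells. Following 23 hr at 37 C, cell viability was quantified by CellTiter-Fluor fluorescence intensity.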

[4] = biological target: Nuclear receptor subfamily 1 group I member 3 (Homo sapiens) (UniProt Q14994); assay: qHTS assay to identify small molecule antagonists of the constitutive androstane receptor (CAR) signaling pathway (AID 1224838); further: nearly all actives have a fitted effect of over 40% in size
Summary of the method: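 Inhibition of CITCO-driven (50 nM final) CYP2B6 reporter expression is measured in HepG2 cells stably carrying hCAR. Fifteen compound concentrations are applied for 24 h at 37 C, followed by luciferase luminescence.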

[5] = biological target: Nuclear receptor subfamily 1 group I member 3 (Homo sapiens) (UniProt Q14994); assay: qHTS assay to identify small molecule agonists of the constitutive androstane receptor (CAR) signaling pathway (AID 1224839); further: nearly all actives have a fitted effect of over 15% in size; further: potency means the concentration at half of the fitted maximal effect
Summary of the method: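 Compounds tested at 15 concentrations on HepG2 cells stably harbouring hCAR and CYP2B6-2.2kb reporter constructs, co-treated with PK11195 (0.75 uM final), 24 h at 37 C; luminescent reporter signal quantified.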

[6] = qHTS assay to identify small molecule antagonists of the estrogen related receptor signaling pathway with the pleiotropic PPARgamma coactivator (PGC) from Tox21 10K library - cell viability counter screen (AID 1224840; active means well fitted cell-killing curve with a large enough effect in the repeat runs, not every such curve was filed as active; further: nearly all actives have a fitted effect of over 40% in size)
Summary of the method: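 Readout: fluorescence intensity from CellTiter-Fluor after 30 min at 37 C/5% CO2. Preceded by 17.5 h treatment of PGC/ERR cells with DMSO-dissolved compounds, added 6 h post-seeding.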

[7] = qHTS assay to identify small molecule antagonists of the estrogen related receptor signaling pathway with the pleiotropic PPARgamma coactivator (PGC) from Tox21 10K library (AID 1224841; call rule not given here; further: actives are mostly falling curves and most rising ones were filed inactive; nearly all actives have a fitted effect of over 50% in size; further: potency means the concentration at half of the fitted maximal effect)
Summary of the method: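 One-Glo luminescence, measured after half an hour at room temperature, quantified reporter output of PGC/ERR cells. These had been plated at 2,000 per well, incubated 6 h, dosed with compounds in DMSO, then kept 18 h at 37 C.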

[8] = qHTS assay to identify small molecule agonists of the estrogen related receptor signaling pathway with the pleiotropic PPARgamma coactivator (PGC) from Tox21 10K library (AID 1224842); further: nearly all actives have a fitted effect of over 15% in size
Summary of the method: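 PGC/ERR reporter cell line, 2,000 cells per well, incubated 6 h at 37 C before 23 nL compound in DMSO was added. After 18 h at 37 C, One-Glo luminescence read following 30 min at room temperature.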

[9] = qHTS assay to identify small molecule agonists of the hypoxia (HIF-1) signaling pathway - cell viability counter screen (AID 1224844; calls by dose curve; further: nearly all actives have a fitted effect of over 50% in size; further: potency means the concentration at half of the fitted maximal effect)
Summary of the method: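 In this counter screen, HRE-bla ME-180 cell viability after 17 hrs of compound exposure at 37C was read by CellTiter-Glo luminescence, multiplexed with the beta-lactamase reporter measurement.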

[10] = qHTS assay to identify small molecule agonists of the hypoxia (HIF-1) signaling pathway (AID 1224846; active means well fitted activation curve with a large enough effect in the signal ratio in the repeat runs, not every such curve was filed as active; the % refers to the signal ratio)
Summary of the method: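 ME-180 HRE-bla reporter cells; compounds in DMSO, 17 h at 37C; read-out beta-lactamase via CCF4-AM FRET.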

[11] = qHTS assay to identify small molecule agonists of H2AX - cell viability counter screen (AID 1224847; calls by dose curve; further: nearly all actives have a fitted effect of over 30% in size; further: potency means the concentration at half of the fitted maximal effect)
Summary of the method: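 Compounds tested at 15 concentrations were incubated 3 hr at 37C with wild-type CHO-K1 cells; cellular ATP-based luminescence (CellTiter-Glo) indicated viability.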

[12] = qHTS assay to identify small molecule antagonists of the estrogen related receptor (ERR) signaling pathway from Tox21 library (AID 1224848); further: nearly all actives have a fitted effect of over 50% in size; further: potency means the concentration at half of the fitted maximal effect
Summary of the method: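 Quantitative high-throughput format: ERR reporter cells (2,000/well) pre-incubated 6 h, treated 18 h at 37 C with compounds in DMSO alongside positive and negative controls, then read by ONE-Glo luminescence.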

[13] = qHTS assay to identify small molecule agonists of the estrogen related receptor (ERR) signaling pathway from Tox21 library (AID 1224849; calls by dose curve; further: nearly all actives have a fitted effect of over 15% in size); details: ERR reporter cell line, ONE-Glo luciferase, 18 h; at 92.4 µM (top of the series) unless noted
Summary of the method: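 Luciferase activity in ERR pathway reporter cells served as the agonist readout; exposure lasted 18 h at 37 C, with ONE-Glo detection after 30 min at room temperature.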

[14] = qHTS RealTime-Glo MT Cell Viability Assay in HepG2 cells - 24 hour (AID 1224867); further: nearly all actives have a fitted effect of over 50% in size; further: potency means the concentration at half of the fitted maximal effect
Summary of the method: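 Tox21 10K library screened in qHTS format on HepG2 cells carrying RealTime-Glo reagents. Compounds were added after a 5 h preincubation, and the luminescent signal from continuous culture was measured repeatedly during 40 h treatment.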

[15] = A CellTox Green Cytotoxicity Assay to monitor cytotoxicity in HEK293 cells - 0 hour (AID 1224869); further: nearly all actives have a fitted effect of over 50% in size; further: potency means the concentration at half of the fitted maximal effect
Summary of the method: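 Real-time, in one plate: 600 HEK293 cells/well with dead-cell DNA dye, pinned compound after 5 h, 37 C incubation over 40 h; viable cells give no appreciable fluorescence.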

[16] = qHTS RealTime-Glo MT Cell Viability Assay in HepG2 cells - 40 hour (AID 1224870); further: nearly all actives have a fitted effect of over 50% in size
Summary of the method: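 HepG2 cells (600/well) mixed with RealTime-Glo MT reagent, settled 5 h at 37 C/5% CO2 before compound addition. Nonlytic NanoLuc luminescence from viable-cell prosubstrate reduction read repeatedly during 40 h treatment at 37 C.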

[17] = biological target: Thyrotropin receptor (Homo sapiens) (UniProt P16473); assay: qHTS assay to identify small molecule agonists of the thyroid stimulating hormone receptor (TSHR) signaling pathway (AID 1224843; calls by dose curve; further: nearly all actives have a fitted effect of over 45% in size; further: potency means the concentration at half of the fitted maximal effect)
Summary of the method: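 Agonist-mode screen: TSHR HEK293 cells received test chemicals for half an hour at room temperature, then HTRF cAMP detection reagents for one hour prior to fluorescence measurement. Each chemical ran as a 15-concentration series, triplicated.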

[18] = qHTS assay to identify small molecule agonists of H2AX (AID 1224845; active means well fitted activation curve with a large enough effect in the signal ratio in the repeat runs, not every such curve was filed as active; the % refers to the signal ratio)
Summary of the method: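 Wild-type CHO-K1 cells, plated overnight, exposed 3hr at 37C to 15 concentrations (0.76% DMSO final). Lysed, then HTRF anti-pH2AX (S139) cryptate and anti-H2AX-d2 antibodies, 24 hr room temperature; 665/620 nm emission read.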

[19] = qHTS RealTime-Glo MT Cell Viability Assay in HEK293 cells - 32 hour (AID 1224868); further: nearly all actives have a fitted effect of over 50% in size; further: potency means the concentration at half of the fitted maximal effect
Summary of the method: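 Luminescence generated by NanoLuc from substrate produced by living HEK293 cells served as the viability signal. Each value reflects the reading at its stated time point during continuous 40 h compound exposure at 37 C.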

Sequence of Luciferin 4-monooxygenase (Photinus pyralis) (P08659 whole entry, looked up): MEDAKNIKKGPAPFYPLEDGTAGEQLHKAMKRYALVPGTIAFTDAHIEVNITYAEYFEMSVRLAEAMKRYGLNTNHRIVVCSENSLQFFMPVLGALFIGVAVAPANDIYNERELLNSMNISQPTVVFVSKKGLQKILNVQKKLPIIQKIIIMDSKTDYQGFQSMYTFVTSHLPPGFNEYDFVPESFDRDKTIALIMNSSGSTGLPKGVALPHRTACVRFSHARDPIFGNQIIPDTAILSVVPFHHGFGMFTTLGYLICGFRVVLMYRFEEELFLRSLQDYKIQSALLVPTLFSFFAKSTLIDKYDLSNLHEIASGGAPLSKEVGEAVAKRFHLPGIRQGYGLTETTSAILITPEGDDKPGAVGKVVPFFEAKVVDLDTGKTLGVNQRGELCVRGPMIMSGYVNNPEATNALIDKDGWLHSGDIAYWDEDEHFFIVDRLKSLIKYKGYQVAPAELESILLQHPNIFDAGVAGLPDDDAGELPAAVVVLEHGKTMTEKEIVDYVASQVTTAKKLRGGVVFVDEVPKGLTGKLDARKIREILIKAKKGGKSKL
Sequence of Nuclear receptor subfamily 1 group I member 3 (Homo sapiens) (Q14994 whole entry, looked up): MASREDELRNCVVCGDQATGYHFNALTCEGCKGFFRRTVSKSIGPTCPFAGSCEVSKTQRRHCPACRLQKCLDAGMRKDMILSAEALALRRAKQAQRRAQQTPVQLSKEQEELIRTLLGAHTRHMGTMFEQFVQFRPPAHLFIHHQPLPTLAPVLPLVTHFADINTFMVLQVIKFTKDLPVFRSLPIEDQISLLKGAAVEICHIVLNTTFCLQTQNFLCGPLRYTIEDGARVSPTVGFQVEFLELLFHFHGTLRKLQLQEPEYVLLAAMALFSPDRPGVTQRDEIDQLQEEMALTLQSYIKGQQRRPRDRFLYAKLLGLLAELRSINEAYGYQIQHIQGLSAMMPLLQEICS
Sequence of Thyrotropin receptor (Homo sapiens) (P16473 whole entry, looked up): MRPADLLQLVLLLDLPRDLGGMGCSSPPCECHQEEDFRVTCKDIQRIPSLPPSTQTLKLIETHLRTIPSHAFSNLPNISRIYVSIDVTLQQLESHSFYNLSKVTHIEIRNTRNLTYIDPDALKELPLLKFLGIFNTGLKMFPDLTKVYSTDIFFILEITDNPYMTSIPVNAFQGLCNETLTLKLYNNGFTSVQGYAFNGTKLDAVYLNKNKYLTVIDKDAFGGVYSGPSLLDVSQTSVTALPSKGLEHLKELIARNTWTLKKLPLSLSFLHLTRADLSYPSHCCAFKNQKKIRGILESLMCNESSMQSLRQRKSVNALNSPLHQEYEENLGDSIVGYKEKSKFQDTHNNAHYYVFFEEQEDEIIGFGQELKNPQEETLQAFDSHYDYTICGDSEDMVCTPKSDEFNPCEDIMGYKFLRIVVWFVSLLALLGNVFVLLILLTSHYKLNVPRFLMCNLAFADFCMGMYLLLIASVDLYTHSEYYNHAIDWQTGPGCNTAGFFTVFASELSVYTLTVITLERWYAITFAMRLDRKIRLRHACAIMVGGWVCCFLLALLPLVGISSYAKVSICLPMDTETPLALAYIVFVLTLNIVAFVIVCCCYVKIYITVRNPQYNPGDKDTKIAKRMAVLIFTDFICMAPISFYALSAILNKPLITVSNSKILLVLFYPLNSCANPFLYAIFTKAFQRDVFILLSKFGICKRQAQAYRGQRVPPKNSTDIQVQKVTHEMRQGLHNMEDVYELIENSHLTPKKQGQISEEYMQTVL

| SMILES | Potency [1] | Potency [2] | Potency [3] | Potency [4] | Potency [5] | Potency [6] | Potency [7] | Potency [8] | Potency [9] | Potency [10] | Potency [11] | Potency [12] | activity change, positive = activation [13] | Potency [14] | Potency [15] | Potency [16] | Potency [17] | Potency [18] | Potency [19] |
| --- | --- | --- | --- | --- | --- | --- | --- | --- | --- | --- | --- | --- | --- | --- | --- | --- | --- | --- | --- |
| CC(C)(C)c1ccc(OP(=O)(Oc2ccccc2)Oc2ccccc2)cc1 | inactive | inactive | inactive | inactive | 48.9 µM (active) | inactive | 7.74 µM (active) | inactive | inactive | inactive | inactive | 61.5 µM (active) | -31.3% | inactive | inactive | inactive | – | – | – |
| C#CCC1=C(C)C(OC(=O)C2C(C=C(C)C)C2(C)C)CC1=O (stereo unspecified) | inactive | inactive | inactive | inactive | 60.7 µM (active) | – | – | inactive | inactive | inactive | – | 48.2 µM (active) | -46% | inactive | inactive | inactive | 60.7 µM (active) | inactive | – |
| c1ccc(Nc2ccc(Nc3ccccc3)cc2)cc1 | 28.1 µM (active) | inactive | inactive | inactive | 24.2 µM (active) | inactive | inactive | – | inactive | – | – | inactive | -22.9% | inactive | – | inactive | – | – | 21.8 µM (active) |
| O=S(=O)(NS(=O)(=O)C(F)(F)F)C(F)(F)F | – | 24.3 µM (active) | 30.5 µM (active) | – | – | inactive | – | – | – | – | 56.5 µM (active) | – | – | inactive | inactive | inactive | – | inactive | 1.94 µM (active) |
| Oc1cc(Cl)c(Cl)c(Cl)c1Cl | – | – | – | – | – | – | 21.2 µM (active) | – | inactive | – | 49.3 µM (active) | 26.7 µM (active) | -60.7% | inactive | – | inactive | inactive | inactive | – |
| CCCCN(CCCC)C(=S)[S-].CCCCN(CCCC)C(=S)[S-].[Ni+2] | inactive | inactive | inactive | – | – | – | 0.237 µM (active) | – | inactive | – | inactive | inactive | -0.422% [at 42.5 µM] | inactive | inactive | inactive | – | inactive | inactive |
| Oc1ccc2[nH]cc(CCCCN3CC=C(c4ccccc4)CC3)c2c1 | – | inactive | inactive | – | – | – | 5.96 µM (active) | – | inactive | inactive | – | 29.8 µM (active) | -32.1% [at 42.5 µM] | inactive | inactive | inactive | inactive | – | 23.9 µM (active) |
| O=S1OCC2C(CO1)C1(Cl)C(Cl)=C(Cl)C2(Cl)C1(Cl)Cl (stereo unspecified) | inactive | inactive | – | inactive | 30.7 µM (active) and 17.2 µM (active) | – | – | – | 48.9 µM (active) | – | 101 µM (active) and 89.7 µM (active) | – | – | 54.9 µM (active) | inactive | inactive | 4.33 µM (active) and 8.63 µM (active) | – | 21.9 µM (active) and 38.9 µM (active) |
| COP(=O)(OC)Oc1ccc([N+](=O)[O-])cc1 | inactive | – | – | inactive | inactive | – | 21.7 µM (active) | – | inactive | – | inactive | 30.6 µM (active) | -54.1% | inactive | – | inactive | inactive | inactive | inactive |
| O=S(=O)(O)F | inactive | inactive | – | inactive | inactive | inactive | – | – | inactive | inactive | inactive | – | – | inactive | inactive | inactive | inactive | inactive | inactive |
| CN1CCc2cc(Cl)c(O)cc2[C@H]2c3ccccc3CC[C@@H]21 | inactive | – | – | inactive | inactive | inactive | inactive | inactive | – | inactive | inactive | inactive | 0.522% [at 42.5 µM] | inactive | inactive | inactive | inactive | inactive | – |
| CN | – | inactive | inactive | inactive | inactive | inactive | – | – | inactive | – | – | – | – | inactive | inactive | inactive | inactive | inactive | – |
| Oc1cccc(Cl)c1Cl | – | inactive | inactive | inactive | inactive | inactive | – | – | – | inactive | inactive | – | -30.2% | inactive | – | inactive | inactive | – | – |
| COP(=S)(OC)Oc1nc(Cl)c(Cl)cc1Cl | – | inactive | inactive | inactive | – | inactive | inactive | – | – | inactive | inactive | inactive | -11.3% | inactive | inactive | inactive | inactive | inactive | inactive |
| C=Cc1cccc(CCl)c1 | inactive | inactive | – | inactive | inactive | inactive | – | – | inactive | – | inactive | – | – | inactive | inactive | inactive | inactive | inactive | inactive |
| Nc1nc(N)c(N)c(N)n1 | inactive | – | – | – | – | – | – | inactive | inactive | – | – | inactive | 0.198% | inactive | 49.2 µM (active) | inactive | inactive | – | inactive |
| C=CCOC(=O)c1ccccc1N | – | inactive | inactive | inactive | – | inactive | inactive | inactive | inactive | inactive | – | – | -28.9% | – | inactive | inactive | inactive | inactive | inactive |
| [Cl-].[Cl-].[Sn+2] | – | inactive | inactive | – | – | – | – | – | inactive | – | inactive | – | – | inactive | – | inactive | – | inactive | – |
